In PubChem BioAssay one finds composite z-score data, which are given here for 24 molecules.

In the assay the target is Follistatin (Homo sapiens) (UniProt P19883). The experiment in a line: FST protein binding to printed compounds – biochemical, small-molecule microarray, 635/667 nm fluorescence, primary screen (AID 1132). The note with it: 635 nm fluorescence, higher = more signal.
Chain of Follistatin (Homo sapiens) (P19883 whole entry, looked up): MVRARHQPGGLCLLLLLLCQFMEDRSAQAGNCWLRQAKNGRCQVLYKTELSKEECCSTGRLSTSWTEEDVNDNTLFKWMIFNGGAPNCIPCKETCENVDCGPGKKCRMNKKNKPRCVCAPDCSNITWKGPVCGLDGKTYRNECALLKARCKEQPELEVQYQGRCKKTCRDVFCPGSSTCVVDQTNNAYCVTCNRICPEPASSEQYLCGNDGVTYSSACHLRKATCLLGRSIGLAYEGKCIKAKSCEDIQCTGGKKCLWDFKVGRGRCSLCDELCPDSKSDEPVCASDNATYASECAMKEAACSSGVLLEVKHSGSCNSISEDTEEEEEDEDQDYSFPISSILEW
Consider `CCOC(=O)C[C@H]1[C@H](OC(=O)Cc2ccc3c(c2)OCO3)[C@@H](NC(=O)c2ccccc2)c2cc(OCCCO)ccc2N1C(=O)c1ccc2ccccc2n1`, for which the composite z-score was determined as 0.166.
With `Cc1ccc(S[C@]2(C(=O)NCc3ccccc3)CC(=O)N(C3Cc4ccccc4C3)[C@@H]2c2ccc(CO)cc2I)cc1` the figure was -0.328; with `CC(C)C(CO)N1C(=O)[C@@H]2[C@H]3C(=O)OCC=C[C@H]3OC23C=CCN(CCN2CCOCC2)C(=O)[C@@H]13` (some centres undefined), 0.418.
With `C=CCOC(=O)[C@@H]1[C@H]2C(=O)O[C@H](c3ccccc3)[C@H](c3ccccc3)N2[C@H](c2ccc(OCCOC(=O)[C@H]3C[C@H]4C(=O)N[C@@H](Cc5ccccc5)C(=O)N4[C@H]3c3cccc(OCCO)c3)cc2)[C@@]12C(=O)Nc1ccc(I)cc12` the figure was 1.42; with `CCOC(=O)C[C@H]1[C@H](OC(=O)c2ccccc2-c2ccccc2)[C@@H](NC(=O)c2ccccc2)c2cc(OCCCO)ccc2N1C(=O)Cc1ccc(OC)cc1`, -0.0263; with `NCCCCCCNC(=O)[C@H]1C[C@H]2C(=O)N3CCC[C@H]3C(=O)N2[C@H]1c1ccc(O)cc1`, 1.36.
Under `COC(=O)[C@@]1(Cc2ccc(F)cc2)[C@H]2c3cc(C(=O)N4CCCC4)n(Cc4ccccc4)c3C[C@H]2CN1C(=O)c1ccccc1` stands 0.724; under `COC(=O)[C@@]1(Cc2ccccc2)[C@H]2c3cc(C(=O)N(C)C)n(Cc4ccccn4)c3C[C@H]2CN1C(=O)c1ccccc1`, -0.226; under `O=C1c2ccccc2[C@](Cc2ccccc2I)(C(=O)NCC(F)(F)F)[C@H](c2ccc(CO)cc2)N1Cc1ccccc1`, 1.14.
Molecule `O=C1NC(=O)C2C1C=CC(C(O)c1ccc3c(c1)OCO3)N2Nc1ccc(Cl)cc1Cl` (centres undefined) registered a composite z-score of 0.579.
With `COCCOC(=O)N1C(=O)[C@@]2(c3cc(C#CCCO)ccc31)[C@H](c1ccc(OCCO)cc1)N1[C@H](c3ccccc3)[C@H](c3ccccc3)OC(=O)[C@H]1[C@@H]2C(=O)N1CCc2cc(OC)c(OC)cc2C1` the figure was 1.22; with `CC(C)c1ccc(NN2C(C(O)c3cccs3)C=CC3C(=O)N(c4ccccc4)C(=O)C32)cc1` (centres undefined), 0.963; with `C#CCNS(=O)(=O)N(C)C`, 0.103.
With `C=CC[C@]1(C(=O)N(C)C)N=C(c2ccc(OCCCO)cc2)O[C@H]1c1ccccc1` the figure was 0.915; with `C[C@@H]1ON(c2ccccc2)[C@H](c2ccccc2)[C@H]1C(=O)N1C(=O)OC[C@H]1Cc1ccccc1`, 0.586; with `COc1ccc([Si](C)(C)[C@H]2[C@H](CC(=O)N3CCC[C@H]3CO)O[C@@]3(C(=O)N(Cc4ccc(N5C(=O)c6cccc7cccc5c67)cc4)c4ccccc43)[C@@H]2C)cc1`, 1.07.
In turn, `COCC1=C([C@H](O)CCc2ccccc2)[C@H](CO)[C@@H]2C(=O)N(C)C(=O)[C@@H]2C1` registered a composite z-score of 0.191.
With `O=C(NCc1ccccc1)[C@]1(Cc2ccccc2)N=C(c2ccc(OCCCO)cc2)O[C@@H]1c1ccccc1` the figure was -0.0037.
With `C=C(C(=O)CC[C@H](OC(=O)c1cccnc1)c1ccc(OCCO)cc1)C(C)C` the figure was 1.05; with `O=C(O)[C@@]1(Cc2ccccc2)COC(c2ccc(OCCCO)cc2)=N1`, 0.24; with `CCOC(=O)C1=CC[C@@H](c2cccc(Br)c2)N(S(=O)(=O)c2ccc(C)cc2)[C@H]1c1ccc([N+](=O)[O-])cc1`, 0.782.
With `CN(C)C(=O)[C@@]1(CCC(=O)OC(C)(C)C)COC(c2ccc(OCCCO)cc2)=N1` the figure was 0.625.
Consider `O=C1O[C@H](c2ccccc2)[C@H](c2ccccc2)N2[C@H]1[C@@H](C(=O)N1CCN(c3ncccn3)CC1)[C@]1(C(=O)Nc3ccc(C#CCCO)cc31)[C@H]2c1ccc(OCCO)cc1`, for which the composite z-score worked out at 1.36.
Under `COC(=O)[C@@]1(Cc2ccccc2)[C@H]2c3cc(C(=O)N4CCCC4)n(CCO)c3C[C@H]2CN1C(=O)c1ccccc1` stands 0.961.
